Most compounds without a hit are left out; they make up all but 28% or so of the library.
D1 allo mod – D1 dopamine receptor (human) allosteric modulation; P21728; HEK293 D1, CRE-luciferase, dopamine EC30 potentiation; actives deviate in either direction; B-score at 10 µM; actives 5.9% (n = 58,000); AID 641;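 active = luminescence count or its row- and column-corrected plate score outside the 99.7% band of the plate's sample wells, on either side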
CYP2C9 inhib – blocks human cytochrome P450 2C9; P11712; CYP2C9 Supersomes, luciferin-H conversion, luminescence; inhibition, % at 5 µM; actives 20% (n = 96,000);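 active = blocking of liver enzyme CYP2C9 beyond about 50% at 5 µM, limit read from the data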
Target sequence (P11712 whole entry, looked up): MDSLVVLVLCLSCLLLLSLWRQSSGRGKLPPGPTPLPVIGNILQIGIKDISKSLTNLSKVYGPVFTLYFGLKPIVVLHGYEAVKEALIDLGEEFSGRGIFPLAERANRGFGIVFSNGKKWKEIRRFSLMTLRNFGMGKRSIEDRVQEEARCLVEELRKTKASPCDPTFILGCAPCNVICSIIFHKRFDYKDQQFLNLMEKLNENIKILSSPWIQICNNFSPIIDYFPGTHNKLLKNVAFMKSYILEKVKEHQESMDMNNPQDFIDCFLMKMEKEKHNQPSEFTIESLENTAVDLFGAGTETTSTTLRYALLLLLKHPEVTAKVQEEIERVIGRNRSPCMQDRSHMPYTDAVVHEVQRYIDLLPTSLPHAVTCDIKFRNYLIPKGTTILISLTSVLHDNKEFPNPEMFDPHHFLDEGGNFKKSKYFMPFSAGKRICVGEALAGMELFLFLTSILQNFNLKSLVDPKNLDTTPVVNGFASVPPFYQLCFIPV
CYP2C9 act – activators of human CYP2C9; recombinant CYP2C9, luciferin-H conversion, luminescence; active compounds read high; factor 1 = untreated enzyme, 0 = blocked; activation factor at 5 µM; actives 1.4% (n = 96,000);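 active = activation factor of 2 or more for CYP2C9 at a 5 µM dose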;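 also: 0 = sulfaphenazole-blocked wells and 1 = vehicle-only wells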
CYP2C19 inhib – human CYP2C19 inhibition | actives 21% (n = 96,000) | inhibition, % at 5 µM | AID 778 | CYP2C19 Supersomes, luciferin-H EGE luminescence, 30 min;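 active = CYP2C19 inhibition above a set limit at 5 µM in the primary screen, cut at about 50% in these data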;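 also: plate controls were negative control wells for no effect and 2.5 mM tranylcypromine positive control for full effect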
hDAT+cocaine – changed human dopamine transporter uptake under cocaine IC80; Q01959; LLC-PK1 hDAT cells, [14C]-dopamine uptake with cocaine IC80; actives deviate in either direction; B-score at 10 µM; actives 1.3% (n = 110,000); AID 449768;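 active = Z score or B-score, a plate-position-corrected score, falls beyond the plate's 99.7% confidence bounds, in either direction; inactive = both scores lie inside the 99.7% bounds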;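 also: scored against the spread of the other compound wells on the same plate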
CYP2C19 act – increases human CYP2C19 enzyme activity; recombinant CYP2C19, luciferin-H EGE luminescence; active compounds read high; 0 = fully inhibited enzyme, 1 = untreated enzyme; activation factor at 5 µM; AID 1025; P33261; 96,000 tested, under 10 active;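 active = activation factor of at least 2 at 5 µM in the primary screen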;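 also: 0 = wells with 2.5 mM tranylcypromine and 1 = vehicle-only wells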
Active calls of the source: *; . = no result given.

SMILES	D1 allo mod	CYP2C9 inhib	CYP2C9 act	CYP2C19 inhib	hDAT+cocaine	CYP2C19 act
CCOc1ccc(C2N(c3ccc(F)cc3)C(=O)C3CCCN32)cc1 (stereo not drawn)	-0.11	83*	0.2	83*	-0.55	0.2
Cc1cc(S(=O)(=O)N2CCC(NC(=O)C34CC5CC(CC(C5)C3)C4)CC2)ccc1-n1cnnn1	-0.54	4	1	17	-1.8	0.8
CCCNC(=O)c1onc(CSc2ccc(F)cc2)c1C(=O)NCCC	.	.	.	.	0.08	.
Cc1nc(-c2cccc(S(=O)(=O)N3CC(C)CC(C)C3)c2)cs1 (stereo not drawn)	.	-8	1.1	-8	0.38	1.1
Cc1cc(N2CCN(S(=O)(=O)c3ccc(Cl)cc3)CC2)c2ccccc2n1	-3.1	40	0.6	82*	0.046	0.2
CCc1cc(C(=O)NNC(=S)NCC2CCCO2)cs1 (stereo not drawn)	.	-40	1.4	33	-0.025	0.7
Cc1nn(CCC(=O)NNC(=S)Nc2ccc(Cl)cc2)c(C)c1[N+](=O)[O-]	.	.	.	.	0.57	.
O=C(Nc1ccc2c(c1)OCO2)c1ccc(S(=O)(=O)NCC2CCCO2)cc1 (stereo not drawn)	0.17	2	1	1	-0.072	1
COc1ccc(C(=O)Nc2nc(-c3cccs3)c(NC(C)=O)s2)cc1	.	.	.	.	-1.5	.
Nc1nc(C2CC(=O)OC23CCCCC3)cs1 (stereo not drawn)	.	.	.	.	0.13	.
CCOc1ccccc1C(=O)NCC(=O)OCC(=O)c1ccc2c(c1)OCCO2	.	-68	1.7	-5	-1.6	1
CCCNC(=O)N1CCN(c2nc(C(C)C)c3c(c2C#N)CC(C)(C)OC3)CC1	4.5	80*	0.2	87*	0.23	0.1
Cc1cc(C)nc(SCC(=O)Nc2ccc(S(=O)(=O)N3CCCCC3)cc2)n1	.	75*	0.2	49	0.51	0.5
CCn1c(SCC(=O)Nc2ccccc2C)nnc1-c1ccccc1O	-0.5	51*	0.5	57*	-0.22	0.4
O=C(CSc1ncnc2nc[nH]c12)N1CCN(c2ccc(Cl)cc2)CC1	1	3	1	11	0.057	0.9
Cn1c(=O)c2c(nc(-n3ccnc3)n2Cc2ccc([N+](=O)[O-])cc2)n(C)c1=O	.	-8	1.1	4	0.48	1
OCC#CCSc1nnc(-c2ccc(Br)cc2)o1	0.44	24	0.8	60*	-1.3	0.4
CN1CCN(C(=O)C2=C[C@@H](C3CC3)C[C@@H](OCc3ccc(CO)cc3)O2)CC1	.	.	.	.	-0.8	.
CN(C)c1nc(N)nc(-c2cccnc2)n1	4.6*	-5	1.1	3	-0.018	1
Cc1onc(-c2ccccc2)c1C(=O)N1CCc2ccccc21	-0.19	41	0.6	90*	-0.026	0.1
O=C(Cc1ccccc1)NCCCc1ccccc1	.	36	0.6	68*	-0.38	0.3
O=C([C@H](Cc1ccc(O)cc1)n1cc(CCO)nn1)N1CCNCC1	.	.	.	.	-0.25	.
Cc1nc(CNS(=O)(=O)c2ccc3ccccc3c2)cs1	0.002	-101	2*	45	0.45	0.5
CCOC(=O)C1=C(c2ccccc2)NC(SCC(=O)Nc2ccccc2C)=C(C#N)C1c1ccco1 (stereo not drawn)	0.23	75*	0.2	57*	-0.54	0.4
CCCN1CCCc2cc(CN(CCCN3CCOCC3)C(=O)Nc3ccc(OCC)cc3)ccc21	.	8	0.9	9	2.7*	0.9
SMILES	D1 allo mod	CYP2C9 inhib	CYP2C9 act	CYP2C19 inhib	hDAT+cocaine	CYP2C19 act
CCOC(=O)C1CCN(S(=O)(=O)c2c(C)[nH]c(=O)[nH]c2=O)CC1	0.45	-14	1.1	26	-0.5	0.7
O=S(=O)(c1ccccc1)c1nc(-c2ccco2)oc1NCc1cccnc1	4.9*	33	0.7	45	0.088	0.5
CC1=NN(C(=O)Cc2ccc([N+](=O)[O-])cc2)C(O)(c2cccnc2)C1 (stereo not drawn)	.	10	0.9	33	0.43	0.7
CC(=O)c1ccc(Nc2nc(NCCO)nc(OC(C(F)(F)F)C(F)(F)F)n2)cc1	.	.	.	.	-6.3*	.
Cc1ccc(NC(=O)CN2CC(C)SC2=NC2CCCCC2)cc1 (stereo not drawn)	-0.021	10	0.9	82*	-1.1	0.2
COc1ccc(S(=O)(=O)Nc2ccc(C)cc2)cc1N(C)S(=O)(=O)c1ccc(Cl)cc1	.	62*	0.4	71*	-1	0.3
Cn1c(SCC(=O)c2cc3ccccc3o2)nnc1-c1ccccc1	0.86	68*	0.3	84*	-0.049	0.2
COc1nc(C)nc(NC(=O)NS(=O)(=O)c2ccc(C)cc2)n1	.	-21	1.2	0	0.041	1
O=C(CCCC(=O)N(CC(=O)NC1CCCC1)C1CCCC1)Nc1ccccn1	-0.08	15	0.9	32	0.37	0.7
c1ccc(-c2c[nH]c3[n+]2CCCCC3)cc1	.	-4	1	55*	0.099	0.5
CCOC(=O)N1CCN(C(=O)c2oc3ccc(S(=O)(=O)N4CC(C)CC(C)C4)cc3c2C)CC1 (stereo not drawn)	.	51*	0.5	61*	0.82	0.4
Cc1ccc(-c2nn(C)c(=O)c3ccccc23)cc1S(=O)(=O)N1CCOCC1	3	.	.	.	-0.42	.
COc1ccc(CNC(=O)CSc2nnc(C)s2)cc1	.	-15	1.2	1	-1.6	1
COc1ccc(C2c3cc(OC)c(OC)cc3CCN2C2CC(=O)N(c3ccccc3)C2=O)cc1OC (stereo not drawn)	.	50	0.5	16	-0.1	0.8
CCOC(=O)C(C)Sc1nnc(-c2c[nH]c3ccccc23)n1C (stereo not drawn)	1.3	5	0.9	40	-0.35	0.6
Cc1ccccc1C(=O)N1CCC(C(=O)Nc2cccc(F)c2)CC1	.	51*	0.5	32	-0.96	0.7
COC(=O)CSC1=C(C#N)C(c2sccc2C)CC(=O)N1 (stereo not drawn)	-0.62	.	.	.	-1.2	.
Cc1ccc(C(=O)NCC(C)(C)O)cc1	-1	.	.	.	0.42	.
CCC(=O)c1ccc(OCC(=O)N2CCc3cc(OC)c(OC)cc3C2)cc1	2.2	38	0.6	41	-0.69	0.6
CCCOc1ccc(/C=C/C(=O)Nc2ccc([N+](=O)[O-])cc2C)cc1	.	16	0.8	4	0.61	1
Cc1cc(C(=O)CSc2nnc(-c3ccccc3F)o2)c(C)n1Cc1cccs1	.	78*	0.2	96*	0.82	0
Cc1ccc(NC(=S)N2CCC(c3nc4ccccc4s3)CC2)cc1C	.	9	0.9	0	-0.076	1
CCOC(=O)c1sc(NC(=O)c2c(C)nn(Cc3ccccc3)c2C)cc1C	-3.2*	41	0.6	27	2	0.7
Cc1c(C(=O)O)sc2nc3n(c(=O)c12)CCCCC3	.	-7	1.1	8	0.84	0.9
Cc1ccc2[nH]c3c(N4CCCCCC4)ncnc3c2c1	.	36	0.6	39	.	0.6
Cc1nc(Nc2nc(=O)c3ccccc3n2C)nc2c(C)cccc12	-1.5	.	.	.	.	.
O=c1oc(-c2cccc(S(=O)(=O)N3CCOCC3)c2)nc2ccccc12	-0.63	30	0.7	-4	0.45	1
Nc1n[nH]c2c1C1(CCCCC1)Cc1ccccc1-2	-0.7	33	0.7	58*	-0.72	0.4
CCC(=O)N1CCN(CCN=Cc2c(O)n(C3CCCCC3)c(=O)n(C3CCCCC3)c2=O)CC1	-0.13	.	.	.	.	.
